# HT1080NT lethal: kills 2HG-producing HT-1080-NT fibrosarcoma cells. 360,000 compounds, 1.6% hits. Potency, µM (titrated, usually from 46.1 µM), for inactives: at the top dose activity, negative = less viability, usual class: cytotoxic. HT-1080-NT fibrosarcoma viability, CellTiter-Glo ATP luminescence, 48 h;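 also: NT is the 2HG producing partner of a matched IDH1 knockdown line; 0% = DMSO-treated cells and -100% = media-only wells without cells; nearly all actives have a fitted effect of over 55% in size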
#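 750 cells/well, RPMI + 5% FBS; 2 h settle, compound pin-transfer, 48 h at 37 degrees C. CellTiter-Glo 10 min RT, luminescence. Normalized to DMSO and media-only wells.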
# HT1080 IDH1KD tx: kills HT-1080 cells with IDH1 knockdown. Potency, µM (series often up to 46.1 µM), without a hit: top-dose activity, negative = toxicity, actives largely listed as cytotoxic. 360,000 compounds, 2% hits. HT-1080 IDH1 knockdown viability, ATP luminescence, 48 h;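 also: 0% = DMSO wells and -100% = cell-free medium wells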
#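 After a 2 h attachment period, IDH1KD HT-1080 cells took pin-transferred compound for 48 h at 37 °C; ATP-based luminescence after 10 min room-temperature reagent incubation reported viability.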
# KB-3-1 tox: KB-3-1 parental cell cytotoxicity; KB-3-1 viability, CellTiter-Glo ATP luminescence, 72 h; Potency, µM (top dose mostly 46.1 µM), hits mostly cytotoxic; 400,000 compounds, 1.4% hits; AID 1347075; also: % is scaled to controls: 0 for no effect and ±100 for the full control effect; nearly all actives have a fitted effect of over 60% in size
#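 Multi-concentration cytotoxicity screen in KB-3-1 cells grown in DMEM lacking phenol red with 10% FBS. After 72 h at 37 °C with compound, ATP-dependent luminescence was recorded.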
# KB-V1 MDR tox: KB-V1 MDR subline cytotoxicity. KB-V1 MDR cells viability, CellTiter-Glo, 72 h. Potency, µM (titrated, usually from 46.1 µM), actives largely listed as cytotoxic. 400,000 compounds, 3.4% hits. AID 1347076; also: % is scaled to controls: 0 for no effect and ±100 for the full control effect; nearly all actives have a fitted effect of over 60% in size
#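 Drug-selected KB-V1 cells, grown in DMEM lacking phenol red with 10% FBS, receive compound titrations; after three days at 37 degrees C, surviving cell ATP is quantified by CellTiter-Glo luminescence and responses normalized and curve-fitted.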
# ATXN2 expr inh: inhibitors of ATXN2 expression | HEK-293 ATXN2-luciferase reporter, luminescence, 24 h | Potency, µM (doses to about 57 µM), inactives show at the top dose activity change, negative = inhibition, most hits filed as inhibitors | 360,000 compounds, 0.72% hits; also: % is scaled to controls: 0 for no effect and ±100 for the full control effect; nearly all actives have a fitted effect of over 55% in size
#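 qHTS (up to 57 uM final) was run with 24 h compound exposure of reporter cells at 37 °C. Each well was multiplexed: SteadyGlo luminescence measured ATXN2-luciferase expression after a fluorogenic Gly-Phe-AFC viability readout (25 uM final).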
# S2 tox: viability counter-screen for ATXN expression inhibitors. S2 cells (HEK-293 line with an ATXN2-luciferase reporter) viability, CellTiter-Fluor protease fluorescence, 24 h. Potency, µM (titrated, usually from 56.7 µM), most hits filed as cytotoxic. 400,000 compounds, 0.49% hits; also: nearly all actives have a fitted effect of over 40% in size
# Numbers without * were called inactive; i = inactive; ? = inconclusive; nt = not tested or not shown. Compounds with a hit are over-represented: about 6.2% of the library has one in this group of screens. Calls follow the shape of the dose curve; as a rule, active = well fitted curve in the direction sought with a large enough effect; inconclusive = small, poorly fitted or top-dose-only effect, or another doubt; inactive = no such curve, though single readings can be large; an effect the other way counts as inactive or inconclusive. Potency is read from the fitted curve at half-maximal effect.
SMILES,HT1080NT lethal,HT1080 IDH1KD tx,KB-3-1 tox,KB-V1 MDR tox,ATXN2 expr inh,S2 tox
Cc1ccc(S(=O)(=O)N2CCN(C(=O)c3ccc(N4CCC(C)CC4)c([N+](=O)[O-])c3)CC2)cc1,2%,-4%,i,18µM*,-17%,?
CCn1ccc2cc(S(=O)(=O)N3CCC(C(=O)NCCc4ccc(C)cc4)CC3)ccc21,nt,nt,i,i,-24%,?
CC1CCN(c2oc(-c3ccc(OCc4ccccc4Cl)cc3)nc2C#N)CC1,nt,nt,i,i,nt,nt
COc1ccccc1NC(=O)N(Cc1ccco1)Cc1cc2ccc(C)c(C)c2[nH]c1=O,3.7µM*,2.6µM*,5.8µM*,5.8µM*,?,?
CN1CCN(c2ccc(Cl)cc2NC(=O)/C=C/c2cccc(F)c2)CC1,12µM*,21µM*,?,i,?,?
CC1CCCN(c2nc3c(-c4ccc(Cl)cc4)nnn3c3ccccc23)C1 (centres undefined),nt,nt,i,i,11%,i
COC(=O)c1ccc(NC(=O)c2nc(S(=O)(=O)Cc3cccc(C)c3)ncc2Cl)cc1,12µM*,21µM*,15µM*,9.2µM*,?,28µM*
COc1ccc(CC(N)c2csc(NC(=O)c3ccc(F)cc3)n2)cc1 (centres undefined),21µM*,?,i,i,-14%,i
COc1ccc(C2c3c(ncn(CCCO)c3=N)Oc3ccc4ccccc4c32)cc1 (centres undefined),21µM*,21µM*,?,i,?,nt
Fc1ccc2c(c1)-c1nc(-c3ccccc3)cc(-c3ccccc3)c1CO2,nt,nt,i,?,-6%,i
CC(=O)c1cc(-c2ccccc2)n(CCC(=O)Nc2nc3c(C)cccc3s2)c1C,nt,nt,i,i,nt,nt
O=C1C=CC(=O)C(CNc2ccc(C(=O)OCc3ccccc3)cc2)=C1,16µM*,10µM*,21µM*,21µM*,0%,nt
CCOC(=O)c1ccc(NC(=O)C2CCCN(c3ncnc4onc(-c5ccc(F)cc5)c34)C2)cc1 (centres undefined),nt,nt,i,i,-6%,?
Cc1ncc2c(c1CNC(=O)CN1CCCCC1)CCN(C(=O)c1ccc(F)cc1Cl)C2,nt,nt,nt,nt,nt,i
O=C(CSC1=NNC(c2ccccn2)S1)Nc1ccc(C(F)(F)F)cc1 (centres undefined),15µM*,4.1µM*,?,i,?,i
Cc1cccc(C)c1NC(=O)CCCSc1nc2ccccc2s1,0%,1%,i,i,1%,i
Cc1ccc(S(=O)(=O)n2ccc3c(OCCOCCNCc4ccc(F)cc4)cccc32)cc1,16µM*,21µM*,?,?,-18%,i
O=C(c1ccco1)N(CCC(c1ccccc1)c1ccco1)Cc1ccco1 (centres undefined),5%,9%,i,13µM*,10%,?
Cn1cc(C(=O)NCc2ccccc2)c(=O)c2cc(S(=O)(=O)N3CCCCCC3)ccc21,nt,nt,i,?,10%,i
Cc1cc2c(cc1C)N[C@]1(C[C@H]3CCC(=O)N4CC[C@@H](C1)[C@@H]34)C(=Nc1ccccc1C)N2,nt,nt,i,i,nt,nt
CCc1nc2ccc(C(=O)Nc3cccc(NS(C)(=O)=O)c3)cn2c1N(CC)Cc1cccc(Br)c1,23µM*,?,?,?,28µM*,?
O=C(N/N=C/c1cccnc1)c1cc(-c2cccs2)nc2ccccc12,?,?,16µM*,?,0%,i
CC(=O)c1ccc(Nc2cc(C)nc3nc(Cc4ccc(Cl)cc4)nn23)cc1,nt,nt,i,i,-5%,i
COc1ccccc1C(=O)Nc1ccc(S(=O)(=O)N2CCc3ccccc32)cc1,2%,1%,i,?,12%,i
O=C(Nc1ncnc2c1C(c1ccccc1)c1c(ccc3ccccc13)O2)c1ccccc1 (centres undefined),nt,nt,13µM*,?,?,?
COc1cccc(CNC(=O)c2ccc3c(c2)nc2n3CCOC2)c1OC,nt,nt,i,i,nt,nt

# High-throughput results from PubChem BioAssay.
